Assay outcomes (PubChem BioAssay)
DUSP1 inh = inhibitors of human MKP-1 phosphatase; P28562; recombinant MKP-1, OMFP hydrolysis fluorescence; inhibition, %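 (compounds tested at a single concentration somewhere between 10 and 100 µM)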; 0.15% of 65,000 active;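 active means inhibition above about 50%, limit read from the data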;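 further: 0% = DMSO max control wells and 100% = wells with enzyme stopped by NaOH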
MMP13 inh = MMP13 (human) collagenase inhibition; 0.07% of 65,000 active; inhibition, % at 4 µM; P45452; MMP-13 fTHP FRET cleavage, Mca fluorescence;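 active means inhibition above the mean of compound-free control plate wells plus 3 SD, cut at about 14% in these data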;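 further: 0% = DMSO wells and 100% = wells with reference MMP-13 inhibitor after basal subtraction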
Hsp90 block = displaces geldanamycin probe from tumor Hsp90; AID 429; inhibition, % at 30 µM; 0.35% of 64,000 active; P07900; NCI-N417 lysate Hsp90, Cy3B-geldanamycin FP displacement;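 active means inhibition above 50%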;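 further: 0% = tracer plus lysate wells and 100% = tracer alone without lysate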
M1 ag = activates the M1 muscarinic receptor; 3% of 64,000 active; CHO-M1 cells, Fluo-4 calcium fluorescence, agonist mode; active compounds read high; B-score at 10 µM;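 active means fluorescence rise, raw or as B-score row- and column-corrected plate score, outside the 99.7% band of its plate's samples, either direction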
Cdc25B block = human M-phase inducer phosphatase 2 inhibition; P30305; recombinant Cdc25B, OMFP fluorescence Ex485/Em525; inhibition, %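 (compounds tested at 10 µM final in the well)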; 0.1% of 65,000 active; AID 368; in the data active means inhibition above about 50%
M1 antagonist = antagonists of rat M1 muscarinic receptor | CHO-M1 cells, Fluo-4 calcium, ACh EC80 antagonist mode; active compounds read low | B-score at 10 µM | AID 628 | P08482 | 3.4% of 64,000 active;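 active means calcium fluorescence response, raw or row-and-column corrected B-score, differing from the plate sample mean either way at a set confidence level, mostly lower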
Target sequence (P08482 whole entry, looked up): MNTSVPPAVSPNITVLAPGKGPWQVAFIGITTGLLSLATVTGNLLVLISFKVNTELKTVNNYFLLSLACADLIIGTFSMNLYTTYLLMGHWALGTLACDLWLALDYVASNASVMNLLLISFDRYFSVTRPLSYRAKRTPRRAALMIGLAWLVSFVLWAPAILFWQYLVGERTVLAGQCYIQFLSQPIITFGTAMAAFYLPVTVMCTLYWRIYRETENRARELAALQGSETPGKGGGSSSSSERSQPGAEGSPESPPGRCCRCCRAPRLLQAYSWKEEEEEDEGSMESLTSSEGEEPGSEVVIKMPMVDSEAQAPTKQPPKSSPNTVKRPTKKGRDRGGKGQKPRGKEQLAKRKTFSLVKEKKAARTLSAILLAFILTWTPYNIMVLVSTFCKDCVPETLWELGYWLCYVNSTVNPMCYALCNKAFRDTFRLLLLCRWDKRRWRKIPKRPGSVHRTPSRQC
* hit, by the source's call; . = no result given. Compounds with a hit are over-represented: about 6.1% of the library has one in this group of screens.

SMILES	DUSP1 inh	MMP13 inh	Hsp90 block	M1 ag	Cdc25B block	M1 antagonist
Cc1ccc2c(c1)[nH]c1c(N3CCN(Cc4ccc5c(c4)OCO5)CC3)ncnc12	10	-2	-7	3.4*	4	-2
COC(=O)c1cc2oc(C)cc2n1CC(=O)N1CCCc2ccccc21	13	4	-8	-0.87	-5	-0.18
N#C/C(=C(/O)CSc1nnc(Cc2cccs2)n1C1CCCCC1)c1nc2ccccc2[nH]1	52*	0	.	-0.5	0	-1
N#Cc1ccc(CSc2nnc(Nc3ccccc3)s2)cc1	21	4	85*	-0.22	18	0.062
CCN(CC)Cc1c[nH]c2c(C(=O)OC)cccc12	-14	-34	1	-0.33	-6	-0.094
Cc1nc2ccc(NC(=O)N3CCSCC3)cc2nc1C	19	-21	-3	0.4	6	0.55
O=C(O)c1ccc2c(c1)N(Cc1ccccc1)C(=O)c1ccccc1S2=O (configuration not stated)	2	4	1	-0.2	66*	0.44
O=C(NCC1CCCO1)C1c2ccccc2C(=O)N1C1CCCCCC1 (configuration not stated)	0	-5	-1	9.2*	23	0.21
CCOC(=O)N1CCN(C2OC(=O)c3ccccc32)CC1 (configuration not stated)	-18	-2	-3	32*	-16	-2*
COc1ccccc1NC(=O)N1CCN(c2cc(-c3ccccc3)nc3ncnn23)CC1	25	-2	0	6.3*	-1	-0.33
CCOC(=O)c1cccc(NC(=O)CSc2nnc(-c3cccnc3)n2CC)c1	5	-1	0	1.1	-11	-0.47
O=C(CCCSc1nc2ccccc2s1)NC1=NCCS1	2	2	-4	-0.51	-9	-0.66
CCOC(=O)c1cnc(SC2CCc3ccccc3C2=O)nc1N (configuration not stated)	-6	2	56*	0.23	7	-0.57
Cc1ccc(C)c(S(=O)(=O)C(C#N)c2nc3ccccc3nc2N2CCCC2)c1 (configuration not stated)	19	-5	8	-1	44	-0.21
COc1ccc(OC)c(C2C(C(=O)c3ccc(C)o3)=C(O)C(=O)N2CCCN2CCOCC2)c1 (configuration not stated)	14	6	4	0	-15	1.2
CCOC(=O)CCc1c(C)nc2cc(-c3ccccc3OC)[nH]n2c1=O	-3	-51	-3	-0.053	-2	2.1*
c1ccc(CSc2nnc(NC3=NCCCCC3)s2)cc1	-23	-2	-5	-0.34	2	-1.9
Cc1nnc(NCCc2ccccc2)n(N)c1=O	3	4	-1	0.071	-10	1.5*
CN(C)S(=O)(=O)c1cccc(C(=O)N2CCc3ccccc32)c1	-2	6	-18	0.0021	-13	1.3*
Cc1nnc(SCC(=O)Nc2ccc(Br)cn2)[nH]c1=O	-1	-3	3	0.2	11	1*
CC(=O)N=c1c(C#N)cc2c(=O)n3cccc(C)c3nc2n1CC(C)C	-1	-209	-2	13*	2	0.017
COc1ccc(S(=O)(=O)N(CCCN2CCCC2=O)Cc2cc3c(C)cc(C)cc3[nH]c2=O)cc1	27	-22	-3	5.1*	-14	-0.065
COc1cc(Cn2c(C(=O)O)cc3sccc32)cc(OC)c1OC	7	8	-2	0.048	0	0.12
COC(=O)c1ccc(CSc2nc3scc(-c4cccs4)c3c(=O)[nH]2)o1	34	17*	-4	-0.16	16	-0.033
O=C(CSc1nc(-c2ccccc2)cc(=O)[nH]1)N1CCOCC1	26	1	-2	0.034	2	0.6
SMILES	DUSP1 inh	MMP13 inh	Hsp90 block	M1 ag	Cdc25B block	M1 antagonist
CN(c1ccc(O)cc1)c1nc(-c2ccccc2)cs1	27	20*	2	0.78	-12	-0.065
CCOC(=O)C(CC)n1cnc2c(nnn2-c2ccc(OC)cc2)c1=O (configuration not stated)	11	-4	-3	-2.2	-10	0.019
C=CCSc1nnc2c(n1)OC(c1cccnc1)Nc1ccccc1-2 (configuration not stated)	1	-5	6	-0.53	-3	-0.06
COCCCn1c(=N)c(C(=O)NCc2ccc3c(c2)OCO3)cc2c(=O)n3ccccc3nc21	-23	-9	-7	-0.77	6	-2
CCC1CCCCN1c1nc2c(c(=O)n(C)c(=O)n2C)n1CCSc1nc2ccccc2o1 (configuration not stated)	4	0	-1	0.19	-11	-0.71*
Cc1cc2nc(NC3=NCN(Cc4cccnc4)CN3)nc(C)c2cc1C	-6	-9	0	0.54	-1	-3.2*
CCOC(=O)NC(=O)CN1C(=O)NC(C)(c2ccccc2)C1=O (configuration not stated)	18	-1	-5	-0.073	5	2.1*
COC(=O)Nc1nnc(-c2ccccc2Cl)s1	6	-24	-6	-0.096	-1	-0.6
COc1ccc(OC)c(/C=N/c2oc(-c3ccco3)c(-c3ccco3)c2C#N)c1	-4	-3	55*	-0.22	8	-0.00024
COCCNC(=O)c1ccc2ccccc2n1	3	-5	-2	0.94	-7	0.54
CCOC(=O)CCc1c(C)nc2cc(C3CCCN(C(=O)OC(C)(C)C)C3)[nH]n2c1=O (configuration not stated)	10	-33	-4	-0.57	-5	-1.7
CCN(CC)c1ccc2cc(-c3nnc(-c4ccncc4)o3)c(=O)oc2c1	13	4	33	401*	-39	-15*
COc1ccc(-c2nnc(SCC(=O)Nc3ccccc3OC)o2)cc1	23	-5	-5	-0.37	-13	-0.07
O=C(Nc1cccc(Cl)c1N1CCCC1)c1cc2ccccc2o1	3	0	-9	-0.2	-5	-0.29
COc1cc(C)nc(N2CCCC(C(=O)NC3CCC(C)CC3)C2)n1 (configuration not stated)	21	1	2	1.1	-6	-16*
O=S(=O)(c1cccc(-c2nnco2)c1)N1CCCC1	6	0	91*	-0.14	-5	0.11
CCCN(C(=O)c1ccccc1N)c1c(C)n(C)n(-c2ccccc2)c1=O	-7	-3	-4	0.0055	3	-0.59
Cc1ccc(OCCn2c(C)c(/C=N/n3cnnc3)c3ccccc32)cc1	18	-2	0	-1	-3	0.06
CN1C(=O)c2c(sc3c2CC(C)(C)SC3)N2CCN=C12	29	-9	-4	0.21	-15	-1.1
COc1cccc(OCC(=O)Nc2c(C(=O)Nc3ccc(OC)cc3OC)oc3ccccc23)c1	-4	1	0	-0.59	-2	-0.38
